Results filed as inconclusive are left out. A call without a number means that no potency is given here. A number with no mark means an inactive call. Active and inactive are the calls of the source. Calls follow the shape of the dose curve; as a rule, active = well fitted cell-killing curve with a large enough effect; inconclusive = small, poorly fitted or top-dose-only effect; inactive = no such curve, though single readings can be large or run the other way.

Consider 40 molecules from PubChem BioAssay (NCATS).

The assay can be described thus: qHTS of pediatric cancer cell lines to identify multiple opportunities for drug repurposing: Primary screen for Rh30 cells (AID 1347107). Also: nearly all actives have a fitted effect of over 75% in size. Conditions: Rh30 rhabdomyosarcoma viability, CellTiter-Glo luminescence, 48 h; series mostly up to 46 µM. The source says:
Drug repurposing or repositioning has been offered as a strategy for drug development in oncology programs. This approach has special potential for childhood cancers and other rare or orphan diseases, where the expected return on new drug development has been a disincentive to pharmaceuticals.
In this project we exploit the poly-pharmacology of drugs to discover new indications via phenotypic screening of a panel of 19 well-characterized cell lines derived from solid tumors seen in children and adolescents. The goal is to identify approved drugs with previously unrecognized anticancer properties that has the potential to reveal new mechanisms and biological processes involved in carcinogenesis or drug resistance. We employed a titration-based paradigm (quantitative high-throughput screening or qHTS), where all compounds were tested at multiple concentrations for their effect on cell viability. Concentration-response curves (CRCs) were derived directly from the primary screen, and both potency and efficacy values were used to identify compounds with robust bioactivity profiles. We screened the NIH Chemical Genomics Center (NCGC) Pharmaceutical Collection (NPC) and Mechanism Interrogation Plate (MIPE) small molecule collections of approved and investigational compounds against these cell lines; and measured metabolically active cells after 48 hours of compound treatment as a proxy for cell viability.
Assay Submitter: Nathalia J. Martinez, National Center for Advancing Translational Sciences, National Institutes of Health, Rockville, MD, USA; email: natalia.martinez@nih.gov
[1] Shen, M et al. Quantitative high-throughput phenotypic screening of pediatric cancer cell lines identifies multiple opportunities for drug repurposing. Oncotarget 2017 Dec 19;9(4):4758-4772. PMID 29435139.
The cells were obtained from University of North Carolina (UNC), Pediatric Preclinical Testing Program (PPT), and Coriell Institute (CI).
qHTS cell viability assay:
Cells were assayed in growth media at a density of 500-1,000 cells/well. Five microliters of cells were dispensed into 1,536-well, white, solid-bottom, TC-treated plates (Greiner Bio One) using a multidrop dispenser and incubated at 37 degrees C, 5% CO2, under a humidified atmosphere for 5 hours. Twenty-three nanoliters of compounds and controls (neutral control DMSO or positive control bortezomib at final concentration of 2.3 µM) were subsequently transferred by Kalypsys pintool. For primary screens, the MIPE collection was tested at 11-point dilutions (final concentrations range from 0.78 nM to 46 µM) and the NPC collection at 8-point dilutions (final concentrations range from 0.59 nM to 46 µM). Compounds tested in follow-up screens were assayed at 11-point dilutions. Cells were incubated for 48 hours, followed by addition of 3 µL of CellTiter-Glo (Promega). After a 15 min incubation at room temperature, samples were analyzed for luminescence intensity using a ViewLux High-throughput CCD imager equipped with clear filters.
(In general: In qHTS, concentration-response curves come from the screen itself.)
Take `CC[N+](CC)(CCNC(=O)C(=O)NCC[N+](CC)(CC)Cc1ccccc1Cl)Cc1ccccc1Cl`: the Potency entry is “inactive”.

Turning to `CCOC(=O)c1cccc(N)c1`, the Potency entry was “inactive”.

With `COc1cc(C(=S)N2CCOCC2)cc(OC)c1OC`, the Potency entry is “inactive”. Consider `CNCC[C@@H](Oc1ccccc1C)c1ccccc1`, for which the Potency result was “inactive”.

Regarding `CCN1CCCC1=O`, the Potency entry is “inactive”. Take `C[C@]12CC[C@@H]3c4ccc(O)cc4CC[C@H]3[C@@H]1C[C@@H](O)[C@@H]2O`: the Potency entry was “inactive”. On the same count and under the same terms, under `CCCN1CCCC[C@H]1C(=O)Nc1c(C)cccc1C` stands “inactive”.

With `CCn1cc(C(=O)O)c(=O)c2cnc(N3CCCC3)nc21`, the activity change, negative = cytotoxic is 8.92% [at 9.22 µM]. For `CN(C)CCOc1ccccc1Cc1ccccc1`, the Potency result is “inactive”. Turning to `CC(=O)[C@H]1CC[C@H]2[C@@H]3C[C@H](C)C4=CC(=O)CC[C@]4(C)[C@H]3[C@@H](O)C[C@]12C`, the Potency result was “inactive”. As to `NC(=O)c1cc[n+](CC2=C(C(=O)[O-])N3C(=O)[C@@H](NC(=O)Cc4cccs4)[C@H]3SC2)cc1`, the Potency entry was “inactive”. `C[C@@H](CN(C)C)CN1c2ccccc2Sc2ccccc21`: the Potency result is “inactive”.

As for `CCCCN1CCCC1C(=O)Nc1c(C)cc(C)cc1C` (stereo not given), the Potency entry was “inactive”. Turning to `CN1[C@@H]2CC[C@H]1CC(OC(=O)c1c[nH]c3ccccc13)C2` (stereo not given in full), the Potency entry is “inactive”.

Take `CCOC(=O)n1ccn(C)c1=S`: the Potency entry is “inactive”.

Take `CC(=O)c1ccc2c(c1)N(CCCN1CCC(CCO)CC1)c1ccccc1S2`: the Potency entry was “inactive”. The same measure, in the same setting: the entry for `O=c1ccc2ccccc2o1` is “inactive”; for `Oc1c(Cl)cc(Cl)cc1Sc1cc(Cl)cc(Cl)c1O` it is “inactive”; for `C[C@@H]1C[C@H]2[C@@H]3C[C@H](F)C4=CC(=O)C(Cl)=C[C@]4(C)[C@@]3(F)[C@@H](O)C[C@]2(C)[C@@]1(O)C(=O)CO` it is “inactive”. Consider `COC(=O)[C@@H]1CC2=CC(=O)CC[C@]2(C)[C@@]23O[C@@H]2C[C@@]2(C)[C@@H](CC[C@@]24CCC(=O)O4)[C@H]13`, for which the Potency result was “inactive”. With `CC1(C)O[C@@H]2C[C@H]3[C@@H]4C[C@H](F)C5=CC(=O)CC[C@]5(C)[C@H]4[C@@H](O)C[C@]3(C)[C@]2(C(=O)CO)O1`, the Potency entry is “inactive”.

With `CC(C)COC(=O)c1ccc(N)cc1`, the Potency entry was “inactive”.

For the molecule `CC(=O)N/N=C/c1ccc([N+](=O)[O-])o1`, the Potency result is “inactive”.

For the molecule `CC(C)(CO)[C@@H](O)C(=O)NCCCO`, the Potency result was “inactive”. Still for that read-out and setting: under `CCCCS(=O)(=O)N[C@@H](Cc1ccc(OCCCCC2CCNCC2)cc1)C(=O)O` stands “inactive”; under `COc1ccc(OC)c(C(O)CNC(=O)CN)c1` (stereo not given), “inactive”; under `CCCCCCCCCCCCCCNCCO`, “inactive”.

Take `NCCc1ccn[nH]1`: the Potency entry was “inactive”. As for `CCCCCCCCCCOCC(O)CN` (stereo not given), the Potency result is “inactive”. The same measure, in the same setting: under `OC[C@@H](O)[C@@H](O[C@@H]1O[C@H](CO)[C@H](O)[C@H](O)[C@H]1O)[C@H](O)[C@@H](O)CO` stands “inactive”. With `COc1c(C)c2c(c(O)c1C/C=C(\C)CCC(=O)O)C(=O)OC2`, the Potency entry was “inactive”. `CC(Cc1ccccc1)(NC(=O)CN)c1ccccc1` (stereo not given): the Potency entry was “inactive”. With `C/C=C(/C(=C/C)c1ccc(O)cc1)c1ccc(O)cc1`, the Potency entry is “inactive”. With `CC(=O)OCC(=O)[C@@]1(OC(C)=O)[C@@H](C)C[C@H]2[C@@H]3C[C@H](F)C4=CC(=O)C=C[C@]4(C)[C@@]3(F)[C@@H](O)C[C@@]21C`, the Potency result was “inactive”. Consider `Nc1nc2ncc(CNc3ccc(C(=O)N[C@@H](CCC(=O)O)C(=O)O)cc3)nc2c(=O)[nH]1`, for which the Potency result is “inactive”. As for `Clc1ccc2c(c1)CCc1cccnc1C2=C1CCNCC1`, the Potency entry is “inactive”. On to `Cc1cccn2c(=O)c(-c3nnn[nH]3)cnc12`, for which the Potency result is “inactive”.

On to `Cc1c(C)n(Cc2ccccc2)c2ccc(C(=O)OCCN(C)C)cc12`, for which the Potency entry was “inactive”.

In the case of `Cc1cc(O)c(C(C)C)cc1Cl`, the Potency result is “inactive”. Still for that read-out and setting: under `N[C@@H](CCC(=O)N[C@@H](CS)C(=O)NCC(=O)O)C(=O)O` stands “inactive”.
